Data as given in the supplement of paper PMC9334596.
Several values for one entry are separate records, joined by “and”; a condition that tells them apart may be missing. Equal entries are not always repeated. The full ranking holds about 5,300 compounds; the median of “PER2::LUC luminescence relative to vehicle control” is about 0.96, and the highest 2% start at about 1.3. Only a selection was taken, and the highest values are over-represented in it overall.

Tested on: mPer2Luc MEF
Test: PER2::LUC luminescence relative to vehicle control (fold of vehicle); higher = higher PER2::LUC reporter signal
Conditions: 10 µM
How it was run: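 Each value gives PER2::LUC luminescence as fold of vehicle control, measured with the ONE-Glo luciferase assay system in mouse embryonic fibroblasts carrying the mPer2Luc reporter. Cells grown in DMEM with 10% FBS at 37 °C and 5% CO2 were seeded at ~3000 per well in 384-well plates. Library compounds were added at 10 μM 48 h later, and readings were taken 24 h and 30 h after treatment.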

Row | Structure (SMILES) | PER2::LUC luminescence (time after treatment 24 h) | PER2::LUC luminescence (time after treatment 30 h)
1 | C#CCN(C)Cc1ccccc1 | 0.93 and 0.871 | 0.955 and 0.95
2 | N=C(N)c1ccc(N)cc1 | 0.971 | 1.01
3 | O=C1CCC(c2ccccc2)(C2CCN(Cc3ccccc3)CC2)C(=O)N1 (centres undefined) | 0.825 | 0.82
4 | COc1cccc(-c2ccc(NC(=O)C3=C(C(=O)O)CCC3)c(F)c2)c1 | 1.43 | 1.75
5 | CCCCC(CC)COC(=O)c1ccccc1O (centres undefined) | 1.07 | 1.63
6 | COc1ccccc1N1CCN(CCN2C(=O)N=C3C(=Nc4ccccc43)C2=O)CC1 | 0.831 | 0.823
7 | COc1cc(OC)c2c(=O)cc(-c3ccccc3)oc2c1 | 1.01 | 1.12
8 | Nc1n[n+]([O-])c2ccccc2[n+]1[O-] | 1.36 | 1.15
9 | Clc1ccc(Cn2c(CN3CCCC3)nc3ccccc32)cc1 | 1.06 and 0.848 | 0.924 and 0.834
10 | O=c1ccc2cccc(O)c2[nH]1 | 1.06 | 0.957
11 | O=C(Oc1ccccc1C(=O)O)c1ccccc1O | 1.15 and 0.613 | 1.16 and 0.995
12 | C[n+]1ccc(C=Cc2ccc3ccccc3c2)cc1 | 0.908 | 1.07
13 | O=C(O)c1c[nH]c(=O)cn1 | 1.08 | 0.999
14 | O=C(CCc1ccccc1)N1CCC(O)(Cn2cnc3cc(Cl)ccc3c2=O)CC1 | 0.949 | 0.916
15 | COc1cc2ccc(=O)oc2cc1O | 1.02 | 1.04
16 | CNC(=S)NCCSCc1[nH]cnc1C | 1.06 | 1.06
17 | COc1ccc(C(=O)c2ccccc2O)c(O)c1 | 1.02 | 1.04
18 | CC(C(=O)O)c1ccc(N2Cc3ccccc3C2=O)cc1 (centres undefined) | 1.02 | 1.34
19 | COc1cccc(C(=O)NCCN2CCN(c3ccc(Cl)cc3)CC2)c1 | 0.833 | 0.96
20 | C[C@@H](NC(=O)c1cc(C(=O)N[C@@H](Cc2ccccc2)[C@H](O)CNC2CC2)cc(N(C)S(C)(=O)=O)c1)c1ccccc1 | 1.01 | 1.09
21 | Cc1cccc(Oc2nc3c(C)cccn3c(=O)c2C=C(C#N)c2nc3ccccc3s2)c1 | 1 | 1.04
22 | COc1cc2c(c(OC)c1OC)-c1ccc(OC)c(=O)cc1[C@@H](NC=O)CC2 | 0.938 | 0.84

Row | Structure (SMILES) | PER2::LUC luminescence (time after treatment 24 h) | PER2::LUC luminescence (time after treatment 30 h)
23 | CCCCNc1ccc(C(=O)OCCN(C)C)cc1 | 1.04 | 0.965
24 | C#CCCC(=O)O | 1.07 | 0.985
25 | Cn1nnc(-c2ccc(-c3ccc(N4C[C@@H](CO)OC4=O)cc3F)cn2)n1 | 1.01 | 1.09
26 | COc1ccc(CNc2nc(NCc3ccc(OC)cc3)c3ncn(C(C)C)c3n2)cc1 | 0.991 | 1.22
27 | C/C1=C\CC(C)(C)/C=C/C(=O)/C(C)=C/CC1 | 1.08 | 1.06
28 | Cc1o[nH]c(=O)c1CCC(N)C(=O)O (centres undefined) | 0.959 | 0.829
29 | O=c1ccn([C@@H]2O[C@H](CO)[C@@H](O)[C@H]2O)c(=O)[nH]1 | 0.979 | 1.03
30 | Ic1cccc(/C=N/Nc2nc(N3CCOCC3)nc(N(c3ccccc3)c3ccccc3)n2)c1 | 1.3 | 1.15
31 | COc1ccc(-c2cc(=O)c3c(OC(C)=O)cc(OC(C)=O)cc3o2)cc1 | 1.25 | 1.3
32 | NC(=O)c1cccc(N)c1 | 1.1 | 1.01
33 | OC[C@H]1O[C@@H](O[C@H]2[C@H](O)[C@@H](O)[C@@H](O)O[C@@H]2CO)[C@H](O)[C@@H](O)[C@@H]1O | 0.982 | 0.927
34 | CCOc1cccc(C(=O)c2ccc(O)c(O)c2O)c1 | 1.23 | 1.37
35 | O=C(CCCCCCCCCCCCC1CCCC1)Nc1ccc(S(=O)(=O)c2ccc(NC(=O)CCCCCCCCCCCCC3CCCC3)cc2)cc1 | 1.06 | 1.02
36 | Cn1nnnc1SCC1=C(C(=O)O)N2C(=O)[C@@H](NC(=O)C(OC=O)c3ccccc3)[C@H]2SC1 (some centres undefined) | 0.605 | 0.705
37 | OC[C@H]1O[C@H](O[C@H]2C(O)[C@@H](O)[C@@H](OC[C@H]3O[C@@H]4O[C@H]5[C@H](O)[C@@H](O)[C@@H](O[C@H]6[C@H](O)[C@@H](O)[C@@H](O[C@H]7[C@H](O)[C@@H](O)[C@@H](O[C@H]8[C@H](O)[C@@H](O)[C@@H](O[C@H]9[C@H](O)[C@@H](O)[C@@H](O[C@H]%10[C@H](O)[C@@H](O)[C@@H](O[C@H]3[C@H](O)[C@H]4O)O[C@@H]%10CO)O[C@@H]9CO)O[C@@H]8CO)O[C@@H]7CO)O[C@@H]6CO)O[C@@H]5CO)O[C@@H]2CO)[C@H](O)[C@@H](O)[C@@H]1O (some centres undefined) | 1.08 | 1.06
38 | NC1(C(=O)O)CCc2cc(P(=O)(O)O)ccc21 (racemic) | 1.03 | 1.01
39 | CC1(C)C=Cc2cc3ccc(=O)oc3cc2O1 | 1.26 | 1.48
40 | COc1ccc2c(=O)c(-c3ccc(O)cc3)coc2c1 | 1.39 | 1.62
41 | COc1ncnc(NS(=O)(=O)c2ccc(N)cc2)c1OC | 0.986 | 0.84
42 | CC1(C)S[C@@H]2[C@H](NC(=O)Cc3ccccc3)C(=O)N2[C@H]1C(=O)O | 1.06 and 1.17 | 1.72 and 0.949
43 | O=C(/C=C/c1ccccc1)c1ccc(O[C@@H]2O[C@H](CO)[C@@H](O)[C@H](O)[C@H]2O)cc1O | 1.21 | 1.27
44 | O=C(CS(=O)(=O)Cc1ccccc1)N1CCOCC1 | 0.841 | 0.781

Row | Structure (SMILES) | PER2::LUC luminescence (time after treatment 24 h) | PER2::LUC luminescence (time after treatment 30 h)
45 | Nc1nc(=O)c2c([nH]1)NCC(CNc1ccc(C(=O)N[C@@H](CCC(=O)O)C(=O)O)cc1)=N2 | 1.06 | 0.985
46 | O=C(O)/C=C/C=C/c1ccc2c(c1)OCO2 | 1.07 | 1.03
47 | NC1CCN(O)C1=O (single isomer, unassigned; (-)) | 1.08 | 1.01
48 | O=Cc1c2[nH]c3ccccc3c2cc2[nH]c3ccccc3c12 | 1.54 | 1.5
49 | NC(=O)c1cccc(-c2cccc(OC(=O)NC3CCCCC3)c2)c1 | 1.27 | 1.36
50 | O=c1c(O)c(-c2ccc(O)cc2O)oc2cc(O)cc(O)c12 | 0.955 | 0.963
51 | O=C(NCCO)c1ccc2c(c1)nc(Nc1cccc(Cl)c1)c1ccncc12 | 1.03 | 0.995
52 | O=c1c(O)c(-c2ccccc2)oc2cc(O)ccc12 | 1.13 | 1.18
53 | CN1CCN(C2CCC(n3cc(-c4ccc(Oc5ccccc5)cc4)c4c(N)ncnc43)CC2)CC1 (centres undefined) | 0.091 | 0.137
54 | COc1ccnc(C[S+]([O-])c2nc3cc(OC(F)F)ccc3[nH]2)c1OC (centres undefined) | 0.944 and 1.32 | 1.01 and 0.991
55 | O=c1cc(-c2ccc(O)c(O[C@@H]3O[C@H](CO)[C@@H](O)[C@H](O)[C@H]3O)c2)oc2cc(O[C@@H]3O[C@H](CO)[C@@H](O)[C@H](O)[C@H]3O)cc(O)c12 | 1.07 | 1.04
56 | CC(C)=CCC[C@](C)(O)[C@H]1CC[C@]2(C)[C@@H]1CC[C@@H]1[C@@]3(C)CCC(=O)C(C)(C)[C@@H]3CC[C@]12C | 1.05 | 0.987
57 | CC(C)=CCC/C(C)=C/CC/C(C)=C/CC/C(C)=C/C(=O)O | 1.07 | 0.976
58 | CC(C)C1=CC2=CC[C@@H]3[C@](C)(CCC[C@@]3(C)C(=O)O)[C@H]2CC1 | 1.34 | 1.15
59 | O=C(CCc1ccc(O)cc1)c1c(O)cc(O)cc1OC1OC(CO)C(O)C(O)C1O (centres undefined) | 1.02 | 0.948
60 | CCOc1ccc(C(Nc2ccccn2)c2ccc3ccc(C)nc3c2O)cc1C (centres undefined) | 1.13 | 1.13
61 | CC1NC(=O)NC1=O (centres undefined) | 0.946 | 0.877
62 | CC(C(=O)Nc1cc(C#N)ccc1CCCC(=O)O)c1ccc(F)c2ccccc12 (centres undefined) | 1.06 | 1.03
63 | CCCCOc1ccc(OCCCN2CCOCC2)cc1 | 1.12 | 1.18
64 | C#CCN(Cc1cc2c(=O)[nH]c(C)nc2cc1Br)c1ccc(C(=O)NCc2cccnc2)cc1 | 0.902 | 0.731
65 | CCN(CC)CCOc1ccc(C(=C(Cl)c2ccccc2)c2ccccc2)cc1 | 0.934 and 0.704 | 1.73 and 0.773
66 | O=C(/C=C/c1ccc(O)c(O)c1)c1ccc(O)cc1O | 1.04 | 1.13

Row | Structure (SMILES) | PER2::LUC luminescence (time after treatment 24 h) | PER2::LUC luminescence (time after treatment 30 h)
67 | O=C(c1ccc(OCCN2CCCCC2)cc1)c1c(-c2ccc(O)cc2)sc2cc(O)ccc12 | 0.35 | 0.69
68 | COc1cc(N2CCOCC2)ccc1Nc1ncc(F)c(Nc2ccccc2NS(C)(=O)=O)n1 | 0.771 | 0.673
69 | NC(=O)c1ncn(C2OC(COP(=O)(O)O)C(O)C2O)c1N (centres undefined) | 1.36 | 1.3
70 | CCOc1cc2c(c(F)c1OCC)C(=N)N(CC(=O)c1cc(N3CCOCC3)c(OC)c(C(C)(C)C)c1)C2 | 0.14 | 0.117
71 | OCc1cc2c(cn1)[nH]c1ccccc12 | 0.851 | 0.873
72 | Nc1ccc(/N=N/c2ccccc2)c(N)n1 | 1.76 | 1.7
73 | COc1ccc2cc([C@H](C)C(=O)O)ccc2c1 | 0.987 and 1.09 and 0.7 | 0.972 and 0.822 and 0.852
74 | COc1cccc(NC(=O)/C=C/c2ccc(Cl)cc2)c1 | 1.39 | 1
75 | CC(Nc1ccc(-c2nn[nH]n2)cc1)C(=O)O (racemic) | 0.971 | 0.96
76 | O=c1cc(-c2ccccc2)oc2cc(O)c(O)c(O)c12 | 1.13 | 1.1
77 | O=c1c(-c2ccc(O)cc2)coc2cc(O)cc(O)c12 | 1.07 | 1.06
78 | COc1ccc(-c2oc3ccccc3c(=O)c2OC)cc1 | 0.987 | 1.2
79 | O=C(O)c1cc(=O)c2ccccc2[nH]1 | 1.08 | 0.931
80 | COc1cccc(-c2cc(=O)c3ccc(OC)cc3o2)c1 | 0.879 | 0.955
81 | NC(=O)c1ccccc1Nc1ccnc(Nc2cccc(O)c2)n1 | 0.392 | 0.446
82 | O=c1oc2ccc(O)cc2c2c1NCCC2 | 0.764 | 1.05
83 | COc1cc2c3cc1Oc1c(OC)c(OC)cc4c1[C@@H](Cc1ccc(OC(=O)c5ccc([N+](=O)[O-])cc5)c(c1)Oc1ccc(cc1)C[C@@H]3N(C)CC2)N(C)CC4 | 0.754 | 0.76
84 | O=c1cc(-c2ccc(O)cc2)oc2cc(O[C@@H]3O[C@H](CO)[C@@H](O)[C@H](O)[C@H]3O)cc(O)c12 | 1.22 | 1.43
85 | CC1(C)O[C@@H]2C[C@H]3[C@@H]4C[C@H](F)C5=CC(=O)C=C[C@]5(C)[C@@]4(F)[C@@H](O)C[C@]3(C)[C@]2(C(=O)CO)O1 | 0.902 | 1.15
86 | CCCCCCCCOC(=O)C=Cc1ccc(OC)cc1 | 1.04 | 1.09
87 | Cc1nc(C(=O)N2CCC[C@H]2Cc2nnc(-c3ccccc3)o2)c(-c2ccccc2F)s1 | 1.06 | 0.881
